Screen size: about 350,000 compounds; about 1,100 (0.31%) were called active. This is one part of a sample in which actives are shown more often than they occur. Cut-off read from the data, not from the text of the source: active = activation above about 50%; inactive = the rest.

Data on 87 compounds can be found in PubChem BioAssay AID504720 (Sanford-Burnham Center for Chemical Genomics, 2011).

Chain of Endoribonuclease toxin MazF (Escherichia coli (strain K12)) (P0AE70 whole entry, looked up): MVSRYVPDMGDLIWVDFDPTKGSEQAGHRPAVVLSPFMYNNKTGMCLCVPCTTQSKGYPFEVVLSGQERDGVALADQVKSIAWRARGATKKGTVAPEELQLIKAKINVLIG

The assay has as its target Endoribonuclease toxin MazF (Escherichia coli (strain K12)) (UniProt P0AE70). Nature of the assay: activators of E. coli MazEF toxin-antitoxin RNase, primary screen, biochemical, fluorescence, uHTS (AID 504720). Conditions: FAM/BHQ RNA-DNA oligo cleavage fluorescence, 5 h, at 20 µM, hits give high values.
Turning to `O=c1c2ccccc2nc(/C=C/c2ccco2)n1-c1ccccc1O`, the activation was -0.876% (inactive). The value for `C/C(=N\NC(=O)COc1c(C)cccc1C)c1cccs1` was -0.53% (inactive). The value for `CCC(C(=O)NC1CCCCC1)N(C(=O)c1snc(C(N)=O)c1N)c1ccc(OC)cc1OC` (configuration not stated) was 8.72% (inactive); that for `COc1ccc(NC(=O)CSc2nnc(-c3ccccc3F)n2C2CC2)cc1S(N)(=O)=O` was 3.2% (inactive).

Take `COc1ccc(CCn2c(O)c(C=NC3CC3)c(=O)[nH]c2=O)cc1OC`: the activation is 0.91% (inactive). Consider `COc1ccc(C(=O)Nc2ccc(C3(C#N)CCCC3)cc2)cc1OC`, for which the activation was -19.2% (inactive). Under `Cc1cc(NC(=O)CSc2nc(C(C)C)nc3sc4c(c23)CCC(C)C4)no1` (configuration not stated) stands 2.72% (inactive); under `C=CCSc1nc(Cc2ccc(Cl)cc2)nc2ccccc12`, -10.7% (inactive). The value for `Cc1ccc(S(=O)(=O)N2CCN(C(=O)COC(=O)c3c(C)cc(C)cc3C)CC2)c(C)c1` was 2.63% (inactive). Take `C[C@@H](Nc1nc(-c2ccccc2)nc2c1oc1ccccc12)C(=O)O`: the activation is 0.442% (inactive). The value for `CCCNC(=O)c1onc(CSc2ccc(F)cc2)c1C(=O)NC(C)C` was 1.76% (inactive); that for `COc1ccc(C(C(=O)NC2CCCCC2)N(C(=O)c2snc(C(N)=O)c2N)c2ccccc2OC)cc1` (configuration not stated) was 6.68% (inactive); that for `CCn1c(O)c(N=NC(=O)c2cccc(S(=O)(=O)N3CCCCC3)c2)c2ccccc21` was -8.66% (inactive). Under `COc1cc(OC)c(C(=S)N2CCCC2)cc1OC` stands 9.16% (inactive).

Turning to `O=C1C2(Cl)C3(Cl)C4(Cl)C(Cl)(Cl)C5(Cl)C3(Cl)C1(Cl)C5(Cl)C24Cl` (configuration not stated), the activation is 65.6% (active). The value for `COc1cc(/C=N/NC(=O)c2cccnc2)ccc1OC(=O)c1cccc(Br)c1` was 8.67% (inactive); that for `C/C(=N\OC(=O)c1ccccc1)c1c(C)nc2cc(C)ccn12` was 4.56% (inactive). The value for `C/C(CC(=O)NCc1ccc(Cl)cc1)=N\NC(=O)COc1ccc(C)cc1Br` was -5.14% (inactive). The value for `O=C(CN1CCOCC1)Nc1ccccc1` was 6.62% (inactive); that for `O=S(=O)(c1cnccc1N1CCN(/N=C/c2ccc(Br)cc2)CC1)N1CCCCC1` was -7.86% (inactive).

Consider `CCOc1ccc(/C=C/C(=O)OCC(=O)c2ccccc2OC)cc1OC`, for which the activation is -8.54% (inactive). The value for `CN(C(=O)CC(NC(=O)c1ccccc1)(c1ccccc1)c1ccccc1)c1ccccc1` was 10.5% (inactive). Under `Cc1ccccc1Nc1c([N+](=O)[O-])ccc2nonc12` stands -7.83% (inactive); under `O=C(CN1CCN(c2ccc(O)cc2)CC1)Nc1ccc(-c2ccccc2)cc1`, 111% (active). The value for `C[C@@H](NC(=O)OC(C)(C)C)c1nnc(S(=O)(=O)Cc2ccccc2)o1` was 8.87% (inactive).

As to `CC(=O)OC1CCC2(C)C(=CCC3C4CC(=O)N(O)C(=O)C4(C)CCC32)C1` (configuration not stated), the activation is 1.13% (inactive). Under `O=C(COC(=O)c1ccccc1C(=O)N1CCN(c2ccccc2)CC1)NCc1ccccc1` stands 67.3% (active); under `CC(=O)c1ccc(NC(=O)c2ccc3c(Cl)c4c(nc3c2)CCCC4)cc1`, 61.1% (active); under `COc1cccc(OC)c1CN(C)C(=O)c1cnccc1C(F)(F)F`, -0.62% (inactive).

In the case of `CC(C)c1ccc(NC2CCCN(C(=O)c3ccncc3)C2)cc1` (configuration not stated), the activation was 5.6% (inactive). As for `CCOC(=O)c1cc(NC(=O)c2cccnc2)ccn1`, the activation is 0.906% (inactive).

With `COCCNC(=S)N1CCN(C)CC1`, the activation was -2.39% (inactive).

For the compound `COc1cc(C(=O)N2C(=O)c3cccc(N)c3C2=O)cc(OC)c1OC`, the activation is 75.9% (active). Under `C=CC[C@H](CC(=O)N(CCO)Cc1ccccc1)C(=O)N[C@@H](COC(=O)[C@@H](CC=C)Cc1ccc(F)cc1)Cc1ccccc1` stands -7.46% (inactive); under `O=C1NC(=O)N(c2ccc(F)cc2)C(=O)/C1=C/c1ccc2c(c1)CCCN2Cc1ccccc1`, 50.1% (active). For `CCN(CC)S(=O)(=O)c1cc([N+](=O)[O-])ccc1NNC(=O)Nc1ccccc1`, the activation is 3.61% (inactive).

`COc1ccc(N(C(=O)c2snc(C(N)=O)c2N)C(C(=O)NC2CCCC2)c2ccc(C)o2)c(OC)c1` (configuration not stated): the activation was 146% (active). Under `CC(C)c1nc(SCC(=O)Nc2cccc(C(=O)O)c2)c2c3c(sc2n1)CCCC3` stands 3.75% (inactive); under `O=C(COc1ccc(S(=O)(=O)N2CCCCC2)cc1)NCc1ccccn1`, 9.35% (inactive). Take `COc1cc(C(c2c(O)c3ccccc3oc2=O)c2c(C)n(C)n(-c3ccccc3)c2=O)ccc1O` (configuration not stated): the activation is 0.237% (inactive). Under `O=c1c2ccccc2nc(/C=C/c2ccc(F)cc2)n1-c1ccccc1O` stands -12.9% (inactive); under `CCOC(=O)N1CCN(C(=O)CN(C2CCCCC2)S(C)(=O)=O)CC1`, -5% (inactive).

In the case of `Cc1c(Cl)cccc1NC(=S)N(Cc1ccccc1)Cc1cccnc1`, the activation is 13.1% (inactive). Under `CCOCCN(C=O)c1cccc(OC)c1` stands 4.02% (inactive); under `Cc1ccn2c(=O)c(NC(=O)c3cccc4ccccc34)c(C)nc2c1`, 4.6% (inactive); under `CCOCCCNC(=O)C(NC(=O)c1ccccc1O)c1ccccc1` (configuration not stated), -12.8% (inactive). Under `CC(C)Cn1c(CCC(=O)O)ccc1-c1cccs1` stands -11.1% (inactive); under `CC(C)(C)[C@H]1C=C(C(=O)NCc2ccccc2)O[C@@H](OCc2ccc(CO)cc2)C1`, 3.75% (inactive). As to `Cc1c(C(=O)NCCN2C(=O)S/C(=C\c3cccs3)C2=O)cccc1[N+](=O)[O-]`, the activation is 9.61% (inactive). For the compound `Cc1[nH]c(C)c(S(=O)(=O)N2CCC(C)CC2)c1C(=O)N1CCCC1`, the activation was 1.65% (inactive).

`Cc1ccc2cccc([N+](=O)[O-])c2n1`: the activation is 4.29% (inactive). Under `CCOc1ccc(N2C(=O)/C(=C/c3ccc(C)o3)N(C)C2=S)cc1` stands 53.2% (active).

Regarding `COc1ccc(N=C2C=CC(=O)O2)cc1`, the activation was 6.95% (inactive). The value for `O=C(O)C(c1ccccc1)N1C(=O)/C(=C\c2ccc(-c3cccc(Cl)c3)o2)SC1=S` (configuration not stated) was 199% (active); that for `O=C1CC(Sc2ncn[nH]2)C(=O)N1c1ccccc1` (configuration not stated) was 3.68% (inactive). The value for `COc1cc(OC)cc(-c2c(C#Cc3ccsc3)c3cc(-c4ccc(OC)cc4F)ccc3n2C)c1` was -17.7% (inactive); that for `O=C(NCCSc1ncc(-c2ccccc2)[nH]1)c1ccco1` was 3.87% (inactive); that for `O=C(Nc1ccc2oc(-c3ccccc3F)nc2c1)c1ccco1` was 1.3% (inactive). The value for `O=C(COC(=O)CNC(=O)C1CCCCC1)NCc1ccccc1` was 0.98% (inactive); that for `O=c1cc(CN2CCN(c3cccc(Cl)c3)CC2)c2cc3c(cc2o1)CCCC3` was -4.83% (inactive). As for `CC(=O)NC(C)(C)C1CC=C(C)/C(=N\O)C1` (configuration not stated), the activation is 6.07% (inactive). Under `CCC(=O)CC(c1ccc([N+](=O)[O-])cc1)c1c(O)c2ccccc2oc1=O` (configuration not stated) stands 1% (inactive); under `O=C(CN1CCN(Cc2ccc(F)cc2Cl)C1=O)NCc1cccs1`, 2.52% (inactive). Under `CCn1c(/C=N/NC(=O)c2ccc(OC)cc2)nc2ccccc21` stands -0.18% (inactive); under `Cn1nc(C(F)(F)F)cc1-c1ccc(/C=C(\C#N)C(=O)c2cccc(C(F)(F)F)c2)s1`, 730% (active). `CCCn1c(=O)c2c(C(F)(F)F)cc(-c3cccs3)nc2n(CCC)c1=O`: the activation was 11.8% (inactive). Under `COc1cccc(/C=N/NC(=O)c2[nH]nc3c2CCc2ccccc2-3)c1O` stands 160% (active). The value for `Cc1ccc(CNC(=O)CSc2nnc3c(n2)[nH]c2ccc(F)cc23)cc1` was 18.4% (inactive); that for `COc1ccc(CCNC(=O)CSc2nc(C)nc3c2oc2ccccc23)cc1OC` was 6.58% (inactive); that for `Cc1cc(C)cc(Oc2c(C(F)(F)F)oc3cc(OCC(=O)O)ccc3c2=O)c1` was 2.37% (inactive). The value for `Cc1cccc(N=Nc2c(O)[nH]c3ccc(F)cc23)c1` was 946% (active).

With `COc1cc(S(=O)(=O)N(Cc2cccs2)C2CC2)ccc1-n1cnnn1`, the activation is 7.76% (inactive). Under `CN1OC[C@@H]2CN[C@H](c3ccc(-c4ccccc4)cc3)C[C@@H]21` stands 8.87% (inactive). The value for `O=C(CCN1C(=O)/C(=C/c2cccs2)SC1=S)NNC(=O)c1cccc(O)c1` was 96.7% (active); that for `Cc1ccc(Nc2nc(-c3ccc(O)cc3O)cs2)nc1` was 17.4% (inactive). As for `CN(C)c1ccc(C2N(C)C(=O)c3ccccc3N2C)cc1` (configuration not stated), the activation is -0.422% (inactive). Under `COCCN(CCOC)S(=O)(=O)NC[C@H]1O[C@@H](n2cnc3c(N)ncnc32)[C@H](O)[C@@H]1O` stands 5.68% (inactive); under `CC[C@@H]1Cc2cc(O)ccc2C2=C1c1ccc(O)cc1C[C@H]2CC`, 84.7% (active). Under `CCCN=C1N(C)C[C@@H]2[C@@H]3C(=O)N(Cc4ccccc4)C(=O)[C@@H]3[C@](C)(C(=O)OC)N12` stands 3.52% (inactive). The value for `C=CC[C@@H](CC(=O)NCCO)C(=O)N[C@H](C)COC(=O)[C@@H](CC=C)CC(=O)OC(C)(C)C` was -0.071% (inactive). Take `CCN1C[C@@H]2[C@@H]3C(=O)N(Cc4ccccc4)C(=O)[C@@H]3[C@](Cc3ccccc3)(C(=O)OC)N2C1=NC1CCCCC1`: the activation was 37.9% (inactive). Under `NS(=O)(=O)c1ccc(NC(=S)NNC(=O)c2cccs2)cc1` stands 13.7% (inactive); under `COc1ccc(NC(=O)c2cc([N+](=O)[O-])ccc2NC(=O)CNC2CCCCC2C)c(OC)c1` (configuration not stated), 5.61% (inactive).

Take `CCNC(=O)NC(=O)C(C)OC(=O)C1CCN(S(=O)(=O)c2ccccc2F)CC1` (configuration not stated): the activation is 5.47% (inactive).

Take `COC(=O)c1c(-c2ccsc2)oc2ccc(-c3cc(OC)c(OC)c(OC)c3)cc12`: the activation was 1.83% (inactive). Under `O=C1CN(C(=O)c2cc(F)cc(F)c2)c2ccccc2N1` stands 10.5% (inactive). `CN1C(=O)C(CC(N)=O)N(NC(=O)c2ccc(Cl)cc2)C1=S` (configuration not stated): the activation is -6.03% (inactive).
